A short description of test [1]: Viability qHTS for spleen associated tyrosine kinase inhibitor (SYKi) naive MV4-11 cells (AID 1963823). Note: nearly all actives have a fitted effect of over 40% in size. In short, it runs like this: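 SYKi-naive MV4-11 AML cells, 500 per well, were exposed to library compounds for 72 hr at 37 C, 5% CO2. Viability was then read by CellTiter-Glo luminescence after 10 min at room temperature.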
A short description of test [2]: Viability qHTS for spleen associated tyrosine kinase inhibitor (SYKi) drug resistant MV4-11 cells (AID 1963824). Note: nearly all actives have a fitted effect of over 35% in size. In short, it runs like this:
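SYK-inhibitor-resistant MV4-11 AML cells were seeded at 500 per well onto compound and cultured 72 hours (37 °C, 5% CO2). CellTiter-Glo was then added, and after 10 min at room temperature, luminescence gave viability.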

Test [3] is described as follows: Cellular viability qHTS for adrenocortical cancer (ACC) cell line SW-13 (AID 1963989).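 For activity (max response): cells grown in serum-free medium with ITS supplement; % is set by controls: 0 for no effect and ±100 for the full control effect.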 Note: nearly all actives have a fitted effect of over 65% in size. Conditions: SW-13 ACC cells viability, CellTiter-Glo, 48 h; activity (max response): stronger effect = lower value. In short, it runs like this: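 Viability was read as CellTiter-Glo luminescence after 48 h compound treatment (up to 46 uM final) of SW-13 cells grown serum-free; titration curves were fit with a four-parameter logistic model to give IC50 and efficacy.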

Test [4] in a line: Cellular viability qHTS for adrenocortical cancer (ACC) cell line NCI-H295R (AID 1963990). Note: nearly all actives have a fitted effect of over 60% in size. In short, it runs like this:
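CellTiter-Glo ATP luminescence, read 48 h after compound addition, measured viability of NCI-H295R adrenocortical cells grown serum-free with ITS. Final concentrations spanned up to 46 uM. Data normalized to DMSO and doxorubicin, fitted for IC50 and maximal response.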

Several values for one entry are separate records, joined by “and”; a condition that tells them apart may be missing. Identical values can stand only once. Records with an inconclusive call do not appear. Values without a mark were called inactive. Activity calls are given as the source filed them. Calls come from the whole dose curve; as a rule, active = well fitted curve in the direction sought with a large enough effect; inconclusive = small, poorly fitted or top-dose-only effect, or another doubt; inactive = no such curve, though single readings can be large; an effect the other way counts as inactive or inconclusive.
Potency is the fitted concentration of half-maximal effect.

In the case of `CCNC(=O)NCc1cccc(Cl)c1`, the Potency entry in test [1], in test [2] and in test [4] was “inactive” throughout. For the same compound, in test [3], the activity (max response) is -4.81%.
With `CC(C)(Cc1ccc2ccccc2c1)NC[C@@H](O)COc1cccc(Cl)c1C#N`, the Potency is 6.61 µM (active) in test [1], 6.61 µM (active) in test [2], 6.31 µM (active) in test [3] and 6.31 µM (active) in test [4].
`OCc1ccccc1O`: the Potency entry in test [1], in test [2] and in test [4] was “inactive” each time. The activity (max response) in test [3] was 6.34%.
Consider `COc1cc(-c2ccc(=O)[nH]n2)ccc1OC(F)F`, for which the Potency result in test [1], in test [2] and in test [4] was “inactive” in each case. In addition, the activity (max response) in test [3] is -6.02%.
On to `C=CCNc1c(O)cc2c(O)c1C[C@@H](C)C[C@H](OC)[C@H](O)[C@@H](C)/C=C(/C)[C@H](OC(N)=O)[C@@H](OC)/C=C\C=C(\C)C(=O)N2`, for which the Potency in test [1] is 0.132 µM (active); in test [2], 0.417 µM (active); in test [3], 3.16 µM (active); in test [4], 10 µM (active).
As for `COc1ccc(-c2cc(=O)c3c(O)cc(O[C@@H]4O[C@H](CO[C@@H]5O[C@@H](C)[C@H](O)[C@@H](O)[C@H]5O)[C@@H](O)[C@H](O)[C@H]4O)cc3o2)cc1O`, the Potency result in test [1], in test [2] and in test [4] was “inactive” each time. The activity (max response) in test [3] was -2.14% and 4.75%.
Take `COc1ccc(N2C(=O)N(c3c(C)cccc3Cl)Cc3cnc(Nc4ccc(C5CCN(C)CC5)cc4OC)nc32)nc1`: the Potency is 0.934 µM (active) in test [1], 1.48 µM (active) in test [2], 2.24 µM (active) in test [3] and 17.8 µM (active) in test [4].
For `Cc1onc(-c2c(Cl)cccc2Cl)c1C(=O)N[C@@H]1C(=O)N2[C@@H]1SC(C)(C)[C@@H]2C(=O)O`, the Potency result in test [1], in test [2] and in test [4] was “inactive” in each case. For the same compound, the activity (max response) in test [3] was 1.28%.
In the case of `Fc1ccc(-c2csc3ncnc(NCc4ccc5c(c4)OCO5)c23)cc1`, the Potency in test [1] was 1.66 µM (active); in test [2], 1.66 µM (active); in test [3], 15.8 µM (active); in test [4], 25.1 µM (active).
Regarding `CCCCC1=NC2(CCCC2)C(=O)N1Cc1ccc(-c2ccccc2-c2nn[nH]n2)cc1`, the Potency result in test [1], in test [2] and in test [4] was “inactive” each time. Further, the activity (max response) in test [3] was 8.5%.
On to `O=C(NO)c1cnc(NC2(c3ccccc3)CC2)nc1`, for which the Potency in test [1] was 5.25 µM (active); in test [2] it was 4.17 µM (active); in test [3] it was 10 µM (active); in test [4], 3.98 µM (active).
For the compound `CCn1ccnc1CC1COc2ccccc2O1` (stereo not given), the Potency result in test [1], in test [2] and in test [4] was “inactive” each time. For the same compound, in test [3], the activity (max response) is 8.12%.
For `Cc1c(-c2ccccc2)oc2c(C(=O)OCCN3CCCCC3)cccc2c1=O`, the Potency result in test [1], in test [2] and in test [4] was “inactive” each time. Also, in test [3], the activity (max response) is -7.2%.
`C[C@]12CCCN1CC1=NNC(=O)c3cc(F)cc4[nH]c2c1c34`: the Potency in test [1] was 2.63 µM (active); in test [2], 6.61 µM (active). Further, in test [3], the activity (max response) is -23.5%. In test [4], the Potency result is “inactive”.
On to `COc1cccc2c1C(=O)c1c(O)c3c(c(O)c1C2=O)C[C@@](O)(C(=O)CO)C[C@@H]3O[C@H]1C[C@H](N)[C@H](O)[C@H](C)O1`, for which the Potency in test [1] is 0.133 µM (active); in test [2] it was 0.299 µM (active); in test [3] it was 2.31 µM (active) and 891 nM (active); in test [4] it was 23.1 µM (active) and 7.08 µM (active).
`CC(C)(Oc1ccc(CCNC(=O)c2ccc(Cl)cc2)cc1)C(=O)O`: the Potency entry in test [1], in test [2] and in test [4] was “inactive” throughout. Moreover, in test [3], the activity (max response) was -0.538%.
On to `CCN1C(=O)N2Cc3cc(OC)cc(OC)c3[C@@H](C)C=C2C12CCN(Cc1cc(C)cc(C)c1)CC2`, for which the Potency is 18.6 µM (active) in test [1], 14.8 µM (active) in test [2], 28.2 µM (active) in test [3] and 25.1 µM (active) in test [4].
As to `C#C[C@]1(O)CC[C@H]2[C@@H]3[C@H](C)CC4=C(CCC(=O)C4)[C@H]3CC[C@@]21C`, the Potency entry in test [1] and in test [4] was “inactive” throughout. Moreover, the Potency in test [2] is 18.6 µM (active). The activity (max response) in test [3] was -17.1%.
For the compound `C=CC(=O)Nc1cccc(Nc2nc(Nc3ccc(Oc4ccnc(C(=O)NC)c4)cc3)ncc2F)c1`, the Potency in test [1] was 4.61 µM (active) and 2.63 µM (active); in test [2] it was 5.8 µM (active) and 4.17 µM (active); in test [3] it was 17.8 µM (active); in test [4] it was 17.8 µM (active).
For `Cc1[nH]c(/C=C2\C(=O)Nc3ccc(S(=O)(=O)N(C)c4cccc(Cl)c4)cc32)c(C)c1C(=O)N1CCN(C)CC1`, the Potency in test [1] was 1.3 µM (active) and 1.32 µM (active); in test [2], 1.46 µM (active) and 2.09 µM (active); in test [3] it was 17.8 µM (active); in test [4] it was 14.1 µM (active).
As for `Cc1cc(I)ccc1Nc1c(C(=O)NOCC2CC2)cc(F)c(F)c1F`, the Potency in test [1] is 2.31 µM (active); in test [2] it was 2.59 µM (active); in test [3], 3.16 µM (active); in test [4], 3.98 µM (active).
The corresponding values for `Cc1[nH]c2ccc(F)cc2c1-c1nc2c3cccnc3c3ncccc3c2[nH]1` are 0.231 µM (active), 0.184 µM (active), 2.24 µM (active) and 3.16 µM (active).
Regarding `CN(C)CCN1C(=O)c2ccccc2N(C)c2ccccc21`, the Potency entry in test [1], in test [2] and in test [4] was “inactive” throughout. Further, the activity (max response) in test [3] was -13.1%.
As to `OCc1ccccc1O[C@@H]1O[C@H](CO)[C@@H](O)[C@H](O)[C@H]1O`, the Potency result in test [1], in test [2] and in test [4] was “inactive” in each case. Moreover, the activity (max response) in test [3] is -1.84%.
On to `CCS(=O)(=O)N1CCN(c2ccc(Nc3ncc(C(N)=O)c(NC4CC4)n3)cc2)CC1`, for which the Potency in test [1] was 130 nM (active) and 332 nM (active); in test [2] it was 184 nM (active) and 525 nM (active); in test [3], 22.4 µM (active); in test [4], 10 µM (active).
